Compound activity from PubChem.
RecA splice inh – blocks M. tuberculosis RecA intein splicing | P9WHJ3 | cell-free RecA intein splicing, fluorescence | inhibition, % (concentration not given with the values) | actives 0.75% (n = 290,000); in the data active = inhibition above about 30%; inconclusive = no clear call, values can overlap the other calls
GDH-TPI inh – GDH-TPI coupled enzyme inhibition counter-screen | GDH-TPI coupled enzyme counterscreen, NADH absorbance | inhibition, % at 4.8 µM | actives 1.2% (n = 360,000) | AID 588335; in the data active = inhibition above about 30%
Mtb FBA inh – Mtb fructose-bisphosphate aldolase inhibition | P9WQA3 | purified M. tuberculosis FBA, fluorescence read-out | inhibition, % at 1 µM | actives 2.3% (n = 360,000) | AID 588726; in the data active = inhibition above about 27%
Target sequence (P9WQA3 whole entry, looked up): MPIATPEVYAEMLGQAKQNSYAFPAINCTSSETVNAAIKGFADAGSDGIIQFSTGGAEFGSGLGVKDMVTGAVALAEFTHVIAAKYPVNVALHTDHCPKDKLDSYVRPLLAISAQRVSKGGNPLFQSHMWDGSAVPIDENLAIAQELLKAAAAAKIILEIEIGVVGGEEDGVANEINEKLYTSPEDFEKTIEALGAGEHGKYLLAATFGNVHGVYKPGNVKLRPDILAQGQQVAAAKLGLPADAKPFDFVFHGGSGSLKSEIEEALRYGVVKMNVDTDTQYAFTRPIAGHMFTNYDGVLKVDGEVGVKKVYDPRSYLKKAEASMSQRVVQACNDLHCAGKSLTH
CCHF vOTU inh – blocks the CCHF virus ovarian tumor domain protease; CCHFV vOTU protease, Pep-AMC fluorescence; inhibition, % at 11.5 µM; actives 0.55% (n = 370,000); AID 651958; in the data active = inhibition above about 30%
Mtb bLac sens – beta-lactam sensitization of Mtb H37Rv | AID 434955 | inhibition, % at 25 µM | actives 0.27% (n = 330,000) | M. tuberculosis H37Rv growth with meropenem, percent inhibition;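 also: growth measured after seven days incubation then overnight dye step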
GFP chromo cs – counter-screen GFP chromophore formation inhibition; actives 83% (n = 2,100); EC50, µM; cell-free GFP chromophore formation, fluorescence; shares compounds with RecA splice inh
Each line names hits and unclear results; the compound was inactive in the other large screens (follow-up assays come after a bar, where shown). A selection: hits, their analogues and other compounds. The true share with any hit is near 4.2%. Unless noted, no rule for the calls is given here.

N#C/C(=C\c1c(F)cccc1Cl)c1nn(-c2ccccc2)c(-n2cccc2)c1C#N	RecA splice inh 46 | GFP chromo cs inactive
CC(C)NC(=S)NC(c1ccccc1)(c1ccccc1)c1ccccc1	RecA splice inh 32 | GFP chromo cs inactive
COC(=O)C1CN(CCc2ccccc2)CCS(=O)(=O)N1Cc1ccc(Cl)cc1 (stereo not given)	none (no result: RecA splice inh, GDH-TPI inh, Mtb FBA inh, Mtb bLac sens)
O=C(CCl)N1CCN(S(=O)(=O)c2ccc3ccccc3c2)CC1	RecA splice inh 76 | GFP chromo cs 28
COc1ccc(C2CC(c3cccs3)=NN2C(=O)CCl)cc1OC (stereo not given)	RecA splice inh 77 | GFP chromo cs 4.5
CC1=NN(c2ccccc2)C(=O)C1=C(C)C	RecA splice inh 55.4 | GFP chromo cs 8.45
CCc1ccc(NC(=O)CSc2ccc(-c3sc(C)nc3C)nn2)cc1	RecA splice inh 82 | GFP chromo cs inactive
O=C(C/C=N\OCc1c(Cl)cccc1Cl)Oc1ccc(Cl)cc1Cl	RecA splice inh 45 | GFP chromo cs 27
C/C=C/C(=O)N1CCC(C(=O)NC2CCCc3ccccc32)CC1 (stereo not given)	none (no result: RecA splice inh, GDH-TPI inh, Mtb FBA inh, Mtb bLac sens)
C=CCN=C1NC(c2ccccc2)C(C(=O)OC)=C(C)N1Cc1cccc(C(F)(F)F)c1 (stereo not given)	none (no result: RecA splice inh, GDH-TPI inh, Mtb FBA inh, Mtb bLac sens)
COc1ccc(Cn2cc(COC(=O)N3CCOCC3)nn2)cc1	none (no result: RecA splice inh, GDH-TPI inh, Mtb FBA inh, Mtb bLac sens)
Cc1ccc2nc(-c3cccs3)oc(=O)c2c1	RecA splice inh 32 | GFP chromo cs inactive
CC(C)(C)OC(=O)N/N=C\c1ccc(OC(=O)c2ccco2)cc1	RecA splice inh 43 | GFP chromo cs inactive
CCOc1cc(/C=N\NC(=O)OC(C)(C)C)ccc1OC(=O)c1ccco1	RecA splice inh 31 | GFP chromo cs inactive
CCCc1[nH]nc2c1C(c1ccoc1)C(C#N)=C(N)O2 (stereo not given)	RecA splice inh 61 | GFP chromo cs 19
O=C1/C(=C/c2cccnc2)Oc2cc(OS(=O)(=O)c3ccc(Cl)cc3)ccc21	none
COc1ccccc1CCn1cnc(-c2ccc(F)cc2)c1C(C)C	none (no result: RecA splice inh, GDH-TPI inh, Mtb FBA inh, Mtb bLac sens)
Cc1occc1-c1nnc(SCC(=O)N2CCN(c3ncccn3)CC2)n1-c1ccccc1	none (no result: RecA splice inh, GDH-TPI inh, Mtb FBA inh, Mtb bLac sens)
COC(=O)C12C=C3CC(C4CC4)=C3C(=O)N1Cc1[nH]c3ccccc3c1C2 (stereo not given)	none (no result: RecA splice inh, GDH-TPI inh, Mtb FBA inh, Mtb bLac sens)
CC(C)c1ccc(/C=C(\c2nc3ccccc3[nH]2)S(=O)(=O)c2ccccc2)cc1	RecA splice inh 80 | GFP chromo cs 9.4
CCOc1cc(CNc2ccc3cn[nH]c3c2)ccc1OC	RecA splice inh 77, CCHF vOTU inh 59 | GFP chromo cs 12
CC1CC(=O)c2c(cc3c(-c4c(O)cc(O)c5c(O)c6c(cc45)OC(C)CC6=O)c(O)cc(O)c3c2O)O1 (stereo not given)	RecA splice inh 96 (no result: CCHF vOTU inh) | GFP chromo cs 2.5
CCc1[nH]nc2c1C(c1ccncc1)C(C#N)=C(N)O2 (stereo not given)	none
CCCCNC(=O)CSc1nc2ccccc2c(=O)n1Cc1ccc2c(c1)OCO2	none
Clc1ccc(-n2c(SCc3cccc4ccccc34)nnc2-c2ccccn2)cc1	none (no result: RecA splice inh, GDH-TPI inh, Mtb FBA inh, Mtb bLac sens)
CC(=O)Nc1ccccc1NC(=O)C/C(C)=N/NC(=O)C(=O)N1CCCCC1	RecA splice inh 85.0 | GFP chromo cs 10.1
CC(=O)Oc1c(/C=C(\C#N)C(N)=O)[nH]c2ccccc12	RecA splice inh 74 (no result: Mtb bLac sens) | GFP chromo cs 0.054
CCOC(=O)C1(CCOc2ccccc2)CCN(Cc2ccc(O)c(OC)c2)CC1	none
CCOc1ccc(S(=O)(=O)NCc2cccnc2)cc1C	RecA splice inh 40 | GFP chromo cs inactive
CC(Oc1ccccc1F)c1ccnc2nc(/N=C/N(C)C)nn12 (stereo not given)	none
CC(CC(=O)Nc1ccc2c(c1)c(=O)n(C)n2-c1ccccc1)c1ccccc1 (stereo not given)	none (no result: RecA splice inh, Mtb bLac sens)
Cc1cc(C)cc(N(CC(=O)NC2CCC(C)CC2)S(=O)(=O)c2ccc(Br)s2)c1 (stereo not given)	none (no result: RecA splice inh, GDH-TPI inh, Mtb FBA inh, Mtb bLac sens)
Cc1cccc(C)c1-n1nnnc1C1(C)Cn2nccc2C(=O)N1Cc1ccc(F)cc1 (stereo not given)	none (no result: RecA splice inh, GDH-TPI inh, Mtb FBA inh, Mtb bLac sens)
O=c1cc(-c2ccccc2)c2ccc(O)c(CN3CCCCC3)c2o1	none
O=C(CCl)Nc1cccc(Oc2ccccc2)c1	RecA splice inh 64.8 | GFP chromo cs 35
O=C(CC1C(=O)NCCN1Cc1ccccc1C(F)(F)F)NC1CCC1 (stereo not given)	Mtb bLac sens inconclusive
O=c1[nH]c(CCl)nc2cc(-c3ccc(F)cc3)sc12	RecA splice inh 36 | GFP chromo cs 31
CC1(C)CC(=O)C(C=Nc2ccncc2)=C(O)C1	none
CCOC(=O)c1cnc2ccc(C)cc2c1Sc1ccccc1	RecA splice inh 63 | GFP chromo cs 38
COC(=O)Cc1[nH]nc2c1C1(CCSCC1)C(C#N)=C(N)O2	RecA splice inh 65.6 | GFP chromo cs 16.7
CS(=O)(=O)N1CCC(Oc2ccccc2C(=O)N2CCCCC2CO)CC1 (stereo not given)	RecA splice inh 48 | GFP chromo cs inactive
CCOC(=O)[C@]12CCCC=C1N(CCCOC)C(=O)[C@@H]2CC(=O)NCc1ccc(C)o1	none (no result: RecA splice inh, GDH-TPI inh, Mtb FBA inh, Mtb bLac sens)
COC(=O)c1ccccc1NC(=S)NC(=O)c1ccc(C)cc1	RecA splice inh 36 | GFP chromo cs 0.49
COc1cc(NC(=O)c2ccccc2-c2ccccc2)cc(OC)c1OC	none (no result: GDH-TPI inh, Mtb FBA inh, CCHF vOTU inh)
COc1ccc(Nc2ccc3c(c2)=NC2(CCCCC2)[N+]=3[O-])cc1	RecA splice inh 79.2 | GFP chromo cs 10.1
COC(=O)[C@]12C[C@H](CC(=O)NCc3cccc4ccccc34)C(=O)N(CCc3ccc(OC)c(OC)c3)C1=C[C@H](C(C)C)O[C@@H]2C1CC1	none (no result: RecA splice inh, GDH-TPI inh, Mtb FBA inh, Mtb bLac sens)
CCc1cccc(CC)c1NC(=O)/C(C#N)=C/c1ccccc1C(F)(F)F	RecA splice inh 31 | GFP chromo cs 32
CCCc1[nH][nH]c(=O)c1C(c1ccc(Br)cc1)C(C#N)C#N (stereo not given)	RecA splice inh 66 | GFP chromo cs 11
Cc1ccc2c(CN3CCN(S(=O)(=O)c4ccc(Cl)cc4)CC3)cc(=O)oc2c1C	none (no result: RecA splice inh, Mtb bLac sens)
O=C(NCc1cccnc1)/C(=C\c1ccc(-c2cccc(Cl)c2)o1)S(=O)(=O)c1ccccc1	RecA splice inh 54, GDH-TPI inh 41 | GFP chromo cs 35
CC(C)Cc1ccc(-c2cc(=O)[nH][nH]2)cc1	RecA splice inh 92 | GFP chromo cs 2.6
COc1ncc(-c2cc(C(C)=O)c3n(c2=O)CCC3)c(OC)n1	none (no result: RecA splice inh, GDH-TPI inh, Mtb FBA inh, Mtb bLac sens)
COC(=O)[C@]12C[C@H](CC(=O)NCc3ccccc3)C(=O)N(Cc3ccco3)C1=C[C@H](C(C)(C)C)O[C@@H]2C	none (no result: RecA splice inh, GDH-TPI inh, Mtb FBA inh, Mtb bLac sens)
CCOC(=O)C1=C(c2ccccc2)NC(N)=NC1c1ccc(OCc2ccc(Cl)cc2)c(OC)c1 (stereo not given)	RecA splice inh 49 | GFP chromo cs inactive
C=CCn1c(-c2cccnc2Cl)nc2cc(Cl)c(Cl)cc21	none
O=C(c1cc([N+](=O)[O-])ccc1Cl)N1CCN(c2ccccn2)CC1	none
